Bioassay records from PubChem.
An excerpt weighted towards active compounds, which were near 4% of everything screened.
Mdm2 MdmX PPI – disrupts the human Mdm2-MdmX interaction; 330,000 tested, 3% active; O15151+Q00987; SaOS-2 split-luciferase Mdm2/MdmX complementation, luminescence; inhibition, % at 8 µM;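 active = inhibition of at least 50% at 8 µM in the primary screen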
Target sequence (O15151 whole entry, looked up): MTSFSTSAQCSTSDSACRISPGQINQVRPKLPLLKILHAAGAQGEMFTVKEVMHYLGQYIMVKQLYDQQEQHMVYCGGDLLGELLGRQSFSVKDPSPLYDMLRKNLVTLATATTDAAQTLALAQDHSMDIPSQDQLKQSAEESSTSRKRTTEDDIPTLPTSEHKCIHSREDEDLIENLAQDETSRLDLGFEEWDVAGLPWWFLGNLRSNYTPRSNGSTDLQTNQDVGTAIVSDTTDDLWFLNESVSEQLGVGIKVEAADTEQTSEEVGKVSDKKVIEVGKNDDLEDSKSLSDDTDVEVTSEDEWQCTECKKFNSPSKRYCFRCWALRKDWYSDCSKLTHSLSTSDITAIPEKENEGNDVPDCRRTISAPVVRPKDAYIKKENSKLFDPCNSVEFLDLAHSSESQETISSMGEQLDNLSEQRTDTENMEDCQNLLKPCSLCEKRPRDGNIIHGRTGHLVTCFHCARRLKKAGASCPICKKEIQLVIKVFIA
Target sequence (Q00987 whole entry, looked up): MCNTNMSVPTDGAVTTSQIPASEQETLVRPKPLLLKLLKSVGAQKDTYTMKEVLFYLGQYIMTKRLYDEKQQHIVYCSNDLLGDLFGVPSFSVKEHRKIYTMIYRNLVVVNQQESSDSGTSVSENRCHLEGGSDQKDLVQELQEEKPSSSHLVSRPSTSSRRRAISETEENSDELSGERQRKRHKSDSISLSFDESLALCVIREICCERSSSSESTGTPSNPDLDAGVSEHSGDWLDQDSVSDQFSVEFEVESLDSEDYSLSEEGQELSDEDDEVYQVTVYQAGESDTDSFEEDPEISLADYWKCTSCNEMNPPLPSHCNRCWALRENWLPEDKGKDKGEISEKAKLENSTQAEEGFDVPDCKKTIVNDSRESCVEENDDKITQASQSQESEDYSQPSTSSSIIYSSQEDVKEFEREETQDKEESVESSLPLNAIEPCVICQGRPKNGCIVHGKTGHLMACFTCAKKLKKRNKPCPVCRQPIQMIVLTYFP
PAX8 reporter – inhibitors of PAX8 transcriptional activity in RMG-I cells | inhibition, % at 12.6 µM | RMG-I TPO-luciferase reporter, SteadyGlo, 24 h | 360,000 tested, 1.2% active;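 active = mean replicate inhibition at least 60% with every replicate also reaching 60%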;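 also: luciferase light reporting Pax8 driven TPO promoter activity; plate controls were median of neutral control wells for no effect and mitoxantrone controls for full effect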
Gli-Sufu antag – blocks Gli-Sufu signaling in a luciferase reporter | inhibition, % at 5 µM | Sufu-KO-LIGHT fibroblasts, Gli luciferase reporter luminescence | 340,000 tested, 0.74% active;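 active = inhibition above about 55%, limit read from the data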;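 also: 0% = DMSO-treated cells and 100% = wells with medium but no cells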
CSC inhib – cancer stem cell inhibition | inhibition, % at 7.5 µM | 300,000 tested, 1.1% active | cancer stem cell-like cells viability, luminescence | AID 2717; in the data active = inhibition above about 75%; tested in HMLE shEcad cells
Beta cell apopt – beta cell apoptosis inhibition; INS-1E cytokine-induced death, ATP luminescence, 48 h; percent of positive-control rescue, neutral wells zero; protection from apoptosis, % (no concentration beside the values); 300,000 tested, 0.8% active; AID 435005;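 active = Every replicate reaches about 75%, or at least half do and their mean reaches it too, limit read from the data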;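 also: 0% = cytokine-treated negative control wells and 100% = positive control rescue; higher means more ATP so stronger rescue from cytokine killing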
Shn3 inh set2 – reduces Shn3 3'UTR luciferase signal in osteoblasts; Clone20 osteoblast Shn3 3'UTR firefly luciferase, 24 h; inhibition, % at 12.5 µM; 360,000 tested, 0.52% active; AID 588674;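 active = mean inhibition of at least 75% with every replicate also reaching 75%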;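 also: 0% = median of neutral control wells and 100% = pilot-screen positive control compound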
Gli antag conf – confirmation of Gli-SUFU pathway antagonists | inhibition, % at 5 µM | 2,500 tested, 40% active | shares compounds with Gli-Sufu antag | Sufu-KO-LIGHT cells, Gli luciferase reporter, luminescence;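 active = mean inhibition at 5 µM reaching about 45%, limit read from the data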;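 also: plate controls were DMSO-treated cells for no effect and wells lacking cells for full effect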
Gli cytotox – cytotoxicity counter-screen for Gli-SUFU antagonists; shares compounds with Gli-Sufu antag; Sufu-KO-LIGHT cells cytotoxicity, ATP luminescence; cytotoxicity, % at 5 µM; 2,500 tested, 32% active;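 active = mean cytotoxicity at 5 µM above about 25%, limit read from the data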;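 also: cells exposed to compound overnight for roughly 16 to 18 hours; plate controls were DMSO wells with cells for no effect and medium without cells for full effect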
Wnt3a counter – inhibits Wnt3a reporter, counter-screen for Gli-SUFU antagonists | Wnt-LIGHT cells, Wnt3a-driven luciferase reporter, luminescence | shares compounds with Gli-Sufu antag | AID 651995 | 2,500 tested, 20% active | inhibition, % at 6.25 µM;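 active = mean inhibition above about 25%, limit read from the data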
Active calls of the source: *; ? = inconclusive; . = not tested or not shown.

SMILES | Mdm2 MdmX PPI | PAX8 reporter | Gli-Sufu antag | CSC inhib | Beta cell apopt | Shn3 inh set2 | Gli antag conf | Gli cytotox | Wnt3a counter
Cc1ccc(-n2nc3c(=O)n(CC(=O)NCc4ccccc4)nc(C)c3c2C)cc1 | 3 | 12 | 5 | -10 | . | 17 | . | . | .
CC(=Nc1ccc(C)cc1)c1sc2ccccc2c1O | -101 | . | 61* | 29 | 9 | -10 | -84 | 54* | 28*
Cc1cc2cc(CNC(=O)c3ccc(C)c([N+](=O)[O-])c3)ccc2[nH]1 | -8 | . | 58* | -3 | 12 | 8 | 29 | 26* | -62
O=C(Nc1ccc(Oc2cccc(C(F)(F)F)c2)nc1)c1ccco1 | 31 | 29 | -2 | 13 | 3 | 15 | . | . | .
COc1cc(NC(=S)NCCN2CCOCC2)cc(OC)c1OC | 9 | -22 | 51 | -6 | -5 | 2 | 24 | 3 | 2
Cc1ccc(C)c(N2CN(Cc3cccnc3)CNC2=S)c1 | -4 | 52 | 0 | . | . | -2 | . | . | .
CC(C)N(Cc1ccccc1)S(=O)(=O)c1ccc(F)cc1 | 31 | 22 | 59* | -9 | 47 | 55 | 49* | 34* | 33*
COc1ccc(C(=O)N2CCCCCCC2)cc1OC1CCN(C(C)C)CC1 | -6 | -11 | 65* | 6 | 2 | 9 | 26 | 15 | -2
CCCCN1C2=NCCCN2c2cc(C)c(C)cc21 | -1 | . | 64* | -3 | 7 | ? | 67* | 39* | 29*
O=C(NCc1ccco1)c1ccc2c(c1)N(Cc1ccc(Cl)cc1)CCS2 | 19 | -14 | 12 | -1 | -13 | 21 | . | . | .
Cc1csc(-c2cccnc2)n1 | 22 | 3 | 99* | 9 | -3 | 4 | 14 | -6 | 16
CCOc1ccccc1NC(=O)CCn1ccnc1 | -19 | 7 | 58* | -4 | 3 | 6 | 15 | 19 | -6
COc1cccc(NC(=O)N[C@H]2CC[C@H](CC(=O)Nc3ccc(-c4ccccc4)cc3)O[C@H]2CO)c1 | . | 16 | . | . | . | . | . | . | .
Nc1nc2n(n1)C(c1ccco1)CC(c1ccc(Cl)cc1Cl)N2 (stereo not drawn) | -8 | -3 | 50 | 15 | 8 | -4 | 8 | 11 | 6
COc1cccc(S(=O)(=O)Nc2ccc3c(c2)[C@H]2C[C@@H](CC(=O)NCCc4ccccc4)O[C@@H](CO)[C@H]2O3)c1 | . | 16 | . | . | . | . | . | . | .
CNC(=O)C[C@@H]1CC[C@H]2[C@@H](COc3ccc(NC(=O)c4ccc(F)cc4)cc3C(=O)N2C)O1 | . | 0 | . | . | . | . | . | . | .
CCn1c(SCC(=O)NCCc2ccc(OC)c(OC)c2)nc2c([nH]c3ccccc32)c1=O | . | 5 | . | . | . | 5 | . | . | .
COc1ccc(NC(=O)c2oc3ccccc3c2NC(=O)c2ccco2)c(OC)c1 | 20 | . | 54 | 23 | -1 | 4 | 33 | 43* | 1
COCC(=O)Nc1ccc2c(c1)C(=O)N(C)[C@@H]1CC[C@H](CC(=O)Nc3ccccc3)O[C@H]1CO2 | . | 10 | . | . | . | . | . | . | .
C=CCN(CC=C)S(=O)(=O)c1ccc(NC(=S)NC(=O)Cc2ccc(OC)cc2)cc1 | 20 | . | 69* | 1 | -8 | 15 | 16 | 17 | 24
COc1ccc(C(CCN(Cc2ccc(OC)c(OC)c2)C(C)=O)c2ccccc2)cc1 (stereo not drawn) | 18 | -13 | 57* | . | 3 | -10 | 23 | 23 | 12
COc1ccccc1NC(=O)N[C@@H]1CC[C@H](CC(=O)N2CCC(Cc3ccccc3)CC2)O[C@@H]1CO | . | 22 | . | . | . | . | . | . | .
CCOC(=O)C1=C(C)OC(N)=C(C#N)C1c1cc2ccccc2nc1N1CCCCC1 (stereo not drawn) | 24 | . | 50 | -1 | -9 | . | 35 | 16 | -14
CNC[C@H]1Oc2ccc(NC(=O)Nc3ccc4c(c3)OCO4)cc2CC(=O)N([C@@H](C)CO)C[C@H]1C | . | -5 | . | . | . | . | . | . | .
C[C@@H]1CN([C@H](C)CO)C(=O)Cc2cc(NC(=O)Nc3ccc4c(c3)OCO4)ccc2O[C@@H]1CN(C)S(=O)(=O)c1cccs1 | . | -14 | . | . | . | . | . | . | .
SMILES | Mdm2 MdmX PPI | PAX8 reporter | Gli-Sufu antag | CSC inhib | Beta cell apopt | Shn3 inh set2 | Gli antag conf | Gli cytotox | Wnt3a counter
COc1cc(NC(=O)c2c(-c3ccccc3Cl)noc2C)c2ncccc2c1 | 24 | 14 | 9 | 46 | 15 | 15 | . | . | .
Cc1cccc(CCN2C(N(C)C)=NC[C@@H]2CC(C)C)c1 | 18 | -1 | 54 | -18 | -1 | 82 | 56* | 16 | 17
CCN(Cc1ccccc1)C(=O)Cn1cnc2c1c(=O)n(C)c(=O)n2C | -15 | 14 | 59* | -15 | -8 | 10 | 15 | 17 | 22
COc1ccc2c(c1)CCCC21SC(NC(C)=O)=NN1C(C)=O (stereo not drawn) | -1 | 3 | 51 | -7 | -3 | -11 | 26 | 15 | 10
COc1ccccc1NC(=O)N[C@@H]1CC[C@@H](CCNC(=O)Cc2ccccn2)O[C@@H]1CO | . | 2 | . | . | . | . | . | . | .
C[C@@H]1CN([C@H](C)CO)C(=O)CCCn2cc(nn2)CO[C@H]1CN(C)Cc1ccccc1C(=O)O | . | -19 | . | . | . | . | . | . | .
O=[N+]([O-])c1nn(-c2ccccc2)n(O)c1=NCCc1ccccc1 | -7 | . | -57 | 0 | 30 | -31 | . | . | .
Cc1cnc(NC(=O)Nc2ccc(Cl)cc2)s1 | -81 | -109 | 76* | 29 | 25 | -30 | 49* | 11 | -125
CCOC(=O)c1ccccc1NC(=O)Nc1ccc(OC)c(OC)c1 | 4 | . | 62* | -4 | 0 | 16 | 17 | 13 | 3
COc1cc(CNC(=O)c2ccccc2NC(=O)C2=C(C)OCCS2)cc(OC)c1OC | 13 | 7 | 91* | -5 | -1 | 3 | 17 | 0 | -19
CN(C)CCn1c(=O)n(-c2ccc(F)cc2)c(=O)c2c3c(sc21)CCCCC3 | 16 | 23 | 7 | -13 | -4 | 13 | . | . | .
COc1ccc(CCNc2ccc(S(N)(=O)=O)cn2)cc1 | 12 | -2 | 51 | 2 | 1 | 1 | 9 | 7 | 3
COc1ccc(-n2cc(CNCc3cccnc3)c(-c3cccc(F)c3)n2)cc1 | 5 | -11 | . | -3 | 4 | -31 | . | . | .
CN1/C(=C\C(=O)COC(=O)CNC(=O)c2ccc3ccccc3c2)C(C)(C)c2ccccc21 | 8 | -17 | 51 | -7 | 40 | 27 | 47* | 14 | 8
COc1cccc(NC(=O)N2C[C@H](O)COC[C@@H]3O[C@@H](CC(=O)NC4CCC4)CC[C@H]32)c1 | . | 0 | . | . | . | . | . | . | .
Cc1ccc(-c2noc(CCCC(=O)NCC3CCCO3)n2)cc1 (stereo not drawn) | -4 | -18 | 56* | . | -2 | -2 | 39 | 8 | 5
